Unmarked numbers belong to inactive results. For some assays here: Measured potencies and affinities stand elsewhere. Active and inactive are the calls of the source. Unless noted, how the calls were made is not given here.
Columns and labels:
[1] = antimalarial activity against Dd2 strain (AID 2302;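 active means growth inhibition above 50% at the single 2 µM test dose, taken to imply half-maximal potency below 2 µM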;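 further: 0% = DMSO untreated growth and 100% = chloroquine plus artemisinin killed control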); conditions: P. falciparum Dd2 in RBCs, LDH growth readout, 72 h; at 2 µM; hits give high values
[2] = HepG2 cytotoxicity, primary screen, cytotoxicity control for P. falciparum antimalarial project, cell-based, ATP luminescence (AID 2303;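 active means inhibition above 50%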;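 further: 0% = DMSO wells and 100% = digitonin-killed cells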); conditions: HepG2 viability, 24-48 h, at 10 µM, hits give high values
[3] = molecular target: L-lactate dehydrogenase (Plasmodium falciparum (isolate CDC / Honduras)) (UniProt Q27743); assay: PfLDH activity inhibition – cell lysate, 3D7 strain, counter-screen for P. falciparum growth inhibition project (AID 2304);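 further: 0% = vehicle and 100% = reference inhibitor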; conditions: P. falciparum 3D7 crude extract, LDH APAD/NBT absorbance; at 2 µM; hits give high values
[4] = inhibition of 3D7 malaria parasite growth – strain 3D7 (AID 2306);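 further: 0% = DMSO wells and 100% = chloroquine plus artemisinin control wells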; conditions: P. falciparum 3D7 erythrocytic growth, LDH absorbance, 72 h; at 2 µM; hits give high values
[5] = molecular target: Calcium-dependent protein kinase 1 (Plasmodium falciparum (isolate 3D7)) (UniProt P62344); assay: PfCDPK1 kinase inhibitors, biochemical, TCAMS library (AID 1159585; cut-off not given, nearly all actives have IC50 up to about 0.98 µM;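 further: inhibitors leave more ATP so luminescence rises with inhibition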); conditions: recombinant PfCDPK1, Kinase-Glo ATP depletion luminescence
[6] = molecular target: Plasmodium falciparum protein kinase 6 (PK6, PF3D7_1337100) (UniProt Q8IDW1); assay: PfPK6 kinase inhibitors, biochemical, TCAMS library (AID 1159586); conditions: recombinant PfPK6, Kinase-Glo ATP depletion luminescence
[7] = molecular target: Protein kinase 7 (PK7), Plasmodium falciparum 3D7 (PF3D7_0213400) (UniProt Q7YTF7); assay: inhibition of Plasmodium PK7 catalytic activity – biochemical, TCAMS antimalarial set, Kinase-Glo luminescence (AID 1159587); conditions: recombinant PfPK7, Kinase-Glo ATP depletion luminescence
[8] = molecular target: Calcium-dependent protein kinase 4 (Plasmodium falciparum (isolate 3D7)) (UniProt Q8IBS5); assay: PfCDPK4 kinase inhibitors, biochemical, TCAMS library (AID 1159588; cut-off not given, nearly all actives have IC50 up to about 0.91 µM); conditions: recombinant PfCDPK4, Kinase-Glo ATP depletion luminescence
Sequence of Calcium-dependent protein kinase 4 (Plasmodium falciparum (isolate 3D7)) (Q8IBS5 whole entry, looked up): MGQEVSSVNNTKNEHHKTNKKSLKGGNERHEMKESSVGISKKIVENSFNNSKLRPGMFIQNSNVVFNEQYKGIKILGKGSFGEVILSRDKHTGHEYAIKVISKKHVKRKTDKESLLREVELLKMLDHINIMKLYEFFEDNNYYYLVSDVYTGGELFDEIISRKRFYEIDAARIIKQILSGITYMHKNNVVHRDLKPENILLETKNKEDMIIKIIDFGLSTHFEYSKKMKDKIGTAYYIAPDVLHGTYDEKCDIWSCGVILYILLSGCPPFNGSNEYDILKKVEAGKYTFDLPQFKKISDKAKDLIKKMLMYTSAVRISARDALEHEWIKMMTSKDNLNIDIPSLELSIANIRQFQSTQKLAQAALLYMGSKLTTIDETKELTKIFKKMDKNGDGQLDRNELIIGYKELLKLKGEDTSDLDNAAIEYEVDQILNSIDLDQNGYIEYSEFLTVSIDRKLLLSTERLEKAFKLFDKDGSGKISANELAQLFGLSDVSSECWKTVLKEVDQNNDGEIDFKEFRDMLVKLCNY

Sequence of L-lactate dehydrogenase (Plasmodium falciparum (isolate CDC / Honduras)) (Q27743 whole entry, looked up): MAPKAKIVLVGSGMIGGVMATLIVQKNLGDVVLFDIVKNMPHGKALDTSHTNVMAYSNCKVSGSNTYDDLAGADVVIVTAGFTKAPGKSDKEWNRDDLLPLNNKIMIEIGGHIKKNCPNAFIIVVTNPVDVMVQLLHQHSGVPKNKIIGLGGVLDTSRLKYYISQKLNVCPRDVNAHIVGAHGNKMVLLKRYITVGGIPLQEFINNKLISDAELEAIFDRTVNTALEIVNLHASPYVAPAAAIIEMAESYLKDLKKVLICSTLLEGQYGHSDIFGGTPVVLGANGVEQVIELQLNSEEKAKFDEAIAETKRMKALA
Sequence of Calcium-dependent protein kinase 1 (Plasmodium falciparum (isolate 3D7)) (P62344 whole entry, looked up): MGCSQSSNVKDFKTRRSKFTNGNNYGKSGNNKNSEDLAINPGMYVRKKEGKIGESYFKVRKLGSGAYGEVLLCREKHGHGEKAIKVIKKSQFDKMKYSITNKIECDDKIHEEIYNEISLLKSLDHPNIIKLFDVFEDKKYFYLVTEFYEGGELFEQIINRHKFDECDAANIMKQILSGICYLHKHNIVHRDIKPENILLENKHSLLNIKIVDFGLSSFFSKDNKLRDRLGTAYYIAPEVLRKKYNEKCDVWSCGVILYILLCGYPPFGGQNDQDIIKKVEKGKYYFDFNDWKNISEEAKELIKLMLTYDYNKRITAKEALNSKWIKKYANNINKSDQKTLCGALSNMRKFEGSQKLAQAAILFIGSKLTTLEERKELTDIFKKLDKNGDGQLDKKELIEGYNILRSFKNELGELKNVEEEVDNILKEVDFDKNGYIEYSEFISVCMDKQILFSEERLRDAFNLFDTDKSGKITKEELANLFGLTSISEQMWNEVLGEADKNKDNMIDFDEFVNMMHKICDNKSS
Sequence of Protein kinase 7 (PK7), Plasmodium falciparum 3D7 (PF3D7_0213400) (Q7YTF7 1-343): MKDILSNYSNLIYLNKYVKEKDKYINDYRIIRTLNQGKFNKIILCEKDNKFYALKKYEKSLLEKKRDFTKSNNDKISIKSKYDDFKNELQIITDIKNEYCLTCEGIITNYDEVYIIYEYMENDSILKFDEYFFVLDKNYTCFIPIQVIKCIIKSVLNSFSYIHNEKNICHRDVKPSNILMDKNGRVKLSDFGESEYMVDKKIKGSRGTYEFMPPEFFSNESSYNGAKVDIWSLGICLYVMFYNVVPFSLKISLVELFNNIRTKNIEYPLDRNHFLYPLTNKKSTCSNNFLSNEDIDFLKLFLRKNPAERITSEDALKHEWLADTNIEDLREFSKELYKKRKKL
Sequence of Plasmodium falciparum protein kinase 6 (PK6, PF3D7_1337100) (Q8IDW1 1-305): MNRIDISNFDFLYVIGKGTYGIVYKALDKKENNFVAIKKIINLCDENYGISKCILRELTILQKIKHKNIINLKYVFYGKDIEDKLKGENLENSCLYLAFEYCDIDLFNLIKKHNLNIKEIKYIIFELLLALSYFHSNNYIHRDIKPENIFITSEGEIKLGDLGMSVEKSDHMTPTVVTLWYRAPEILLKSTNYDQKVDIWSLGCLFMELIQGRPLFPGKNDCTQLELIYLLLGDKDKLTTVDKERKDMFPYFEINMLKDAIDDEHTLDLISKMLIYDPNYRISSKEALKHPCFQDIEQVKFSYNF

Structure (SMILES) | growth inhibition [1] | inhibition [2] | inhibition [3] | growth inhibition [4] | outcome [5] | outcome [6] | outcome [7] | outcome [8]
CCCc1cc(Cc2cnc(N)nc2N)cc(CC)c1O | -3% | 56% (active) | -3% | 87% (active) | inactive | inactive | inactive | inactive
COc1cc2nc(N3CCC(CNC(=O)c4ccc(-c5ccc(C#N)cc5C)cc4)CC3)nc(N)c2cc1OC | 99% (active) | 28% | -4% | 101% (active) | inactive | inactive | inactive | inactive
Cc1[nH]cc(Br)c(=O)c1-c1ccc(Oc2ccccc2)cc1 | 96% (active) | -5% | -6% | 97% (active) | inactive | inactive | inactive | inactive
CN1CCC(N2CCN(Cc3ccc(-c4ccc(-c5nc6ccccc6[nH]5)s4)cc3)CC2)CC1 | 100% (active) | 62% (active) | -3% | 101% (active) | inactive | inactive | inactive | inactive
CCN(CC)c1ccc(C(=O)Cn2ccc(=N)cc2)cc1 | 64% (active) | 92% (active) | 3% | 84% (active) | inactive | inactive | inactive | inactive
CCc1ccc(CN2CCC(NC(=O)c3ccc(-c4ccc(N(C)C)cc4)s3)CC2)cc1 | 44% | 52% (active) | -4% | 84% (active) | inactive | inactive | inactive | inactive
O=S(=O)(c1c(Cl)cccc1Cl)N1CCCCC(c2ccc(C(F)(F)F)cc2)=N1 | 98% (active) | 11% | -2% | 99% (active) | inactive | inactive | inactive | inactive
N#Cc1ccc2[nH]cc(CN3CCC4(CC3)CN(CCNCc3ccccc3)C(=O)O4)c2c1 | 0% | -5% | -1% | 100% (active) | inactive | inactive | inactive | inactive
Oc1ccc(CCNc2nc(NCc3ccccc3-c3ccc(F)cc3)nc(N3CCNCC3)n2)cc1 | 24% | 15% | 0% | 92% (active) | inactive | inactive | inactive | inactive
C=CCOc1ccccc1CNCC(O)c1cc(Br)cs1 (configuration not stated) | 72% (active) | 25% | -4% | 93% (active) | inactive | inactive | inactive | inactive
COc1ccc2nccc([C@@H](O)CN3CCC(NC[C@H](Cc4ccccc4)NC(=O)OC(C)(C)C)CC3)c2c1 | 86% (active) | 18% | 6% | 98% (active) | inactive | inactive | inactive | inactive
COc1ccc(C)cc1NC(=O)CSc1nc2cccnc2n1C1CCCCC1 | 78% (active) | 14% | -8% | 89% (active) | inactive | inactive | inactive | inactive
O=C(Nc1ccc(OC2CCN(Cc3ccsc3)CC2)c(Cl)c1)c1ccc(F)cc1 | 83% (active) | 31% | 0% | 98% (active) | inactive | inactive | inactive | inactive
Cc1cc(C)c2oc(-c3cccc(NC(=O)c4ccc([N+](=O)[O-])o4)c3C)nc2c1 | 67% (active) | -1% | 0% | 90% (active) | inactive | inactive | inactive | inactive
O=C(Cc1cnc[nH]1)Nc1cccc(-c2ccc(-c3nc4ccc(C(F)(F)F)cc4[nH]3)s2)c1 | 99% (active) | 5% | 3% | 101% (active) | inactive | inactive | inactive | inactive
CCN(CC)CCN(CCN(CC)CC)c1ccc(-c2nc3cc(Cl)c(Cl)cc3[nH]2)cc1 | 97% (active) | 9% | 2% | 101% (active) | inactive | inactive | inactive | inactive
Fc1ccc2nc(-c3ccc(-c4ccc(CNCCN5CCNCC5)cc4)cc3)[nH]c2c1 | 70% (active) | 94% (active) | -3% | 96% (active) | inactive | inactive | inactive | inactive
CCc1cc2c(=O)c(-c3nc(C)cs3)c([C@H](N)Cc3ccc(O)cc3)oc2cc1O | 19% | 11% | 1% | 101% (active) | inactive | inactive | inactive | inactive
O=C(Nc1ccnc(N2C[C@H]3C[C@@H]2CN3Cc2cccc(O)c2)c1)c1ccc(F)cc1 | 0% | 2% | 4% | 92% (active) | inactive | inactive | inactive | inactive

Source: PubChem BioAssay
